Tau fluor cs: counter-screen for tau fibril formation inhibitors. Potency, µM (series often up to 57.7 µM). AID 1463. tau K18 P301L Alexa594 fluorescence, heparin fibrillization. 280,000 compounds, 0.93% hits; note: nearly all actives have a fitted effect of over 55% in size
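Human tau K18 P301L (15 uM unlabeled, 0.24 uM Alexa 594-labeled) in 100 mM sodium acetate pH 7 with 20 uM heparin, 6 hr at 37 C. ThT 30 uM added, 1 hr ambient; Alexa 594 FP and total fluorescence read at 555/632 nm.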
Tau fibril FP: inhibitors of human tau fibril formation; 280,000 compounds, 0.39% hits; P10636; K18 P301L tau heparin fibrillization, Alexa594 FP, 6 h; Potency, µM (highest dose often 57.7 µM), actives largely listed as inhibitors; note: nearly all actives have a fitted effect of over 55% in size
Target sequence (P10636 561-689 P618L limits assumed): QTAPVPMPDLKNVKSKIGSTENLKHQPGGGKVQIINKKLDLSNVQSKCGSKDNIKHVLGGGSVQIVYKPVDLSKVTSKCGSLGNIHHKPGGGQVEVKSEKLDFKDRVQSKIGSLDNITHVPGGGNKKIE
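K18 P301L tau (15 uM unlabeled/0.24 uM Alexa 594-labeled, final) + compound + heparin 20 uM final; 100 mM NaOAc pH 7; 6 hr 37 C; ThT 30 uM final added, 1 hr RT; FP ex 555/em 632 nm.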
TRb-SRC2 inh: TRbeta-SRC2 interaction inhibition | P10828 | TRbeta-SRC2 peptide binding, fluorescence polarization; receptor liganded with 1 µM T3 | Potency, µM (highest dose often 106 µM), hits mostly inhibitors | 280,000 compounds, 0.065% hits; note: nearly all actives have a fitted effect of over 50% in size
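Assay buffer: 20 mM Tris-HCl, 100 mM NaCl, 10% glycerol, 1 mM EDTA, 0.01% NP-40, 1 mM DTT, 1 uM T3, 5% DMSO; TRb LBD 0.6 uM, Texas Red SRC2 20 nM; FP after 5 hr.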
RGS12 GoLoco inh: blocks human Gai1 binding to RGS12 GoLoco peptide, red readout; 230,000 compounds, 0.44% hits; Potency, µM (top dose mostly 61.6 µM), usual class: inhibitors; Gai1:RGS12 GoLoco peptide FP, rhodamine, 10 min; P63096; active = well fitted inhibition curve with a large enough effect, not every such curve was filed as active; inactive = no such curve, though single readings can be large or run the other way; note: nearly all actives have a fitted effect of over 30% in size
Target sequence (P63096 whole entry, looked up): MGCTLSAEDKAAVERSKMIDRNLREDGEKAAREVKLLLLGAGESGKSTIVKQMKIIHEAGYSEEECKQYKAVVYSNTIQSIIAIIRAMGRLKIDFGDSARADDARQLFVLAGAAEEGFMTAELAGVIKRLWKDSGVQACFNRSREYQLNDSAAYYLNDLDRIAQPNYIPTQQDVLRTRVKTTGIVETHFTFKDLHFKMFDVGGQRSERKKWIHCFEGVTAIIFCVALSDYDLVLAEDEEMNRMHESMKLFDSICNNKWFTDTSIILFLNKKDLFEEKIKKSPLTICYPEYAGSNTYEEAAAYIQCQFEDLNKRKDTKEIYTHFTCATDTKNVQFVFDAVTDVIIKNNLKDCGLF
TR SRC2 fluor cs: alters Texas Red total fluorescence, flagging assay interference. AID 1479. TRb/SRC2 Texas Red total fluorescence interference. 280,000 compounds, 0.29% hits. Potency, µM (highest dose often 106 µM); active = well fitted curve in either direction with a large enough effect; inconclusive = small, poorly fitted or top-dose-only effect
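Human TRβ ligand-binding domain (0.6 uM) and Texas Red SRC2 peptide (20 nM) in Tris buffer with 1 uM T3 and 5% DMSO were incubated with pinned compound for 5 hr at ambient temperature. Total fluorescence was computed as S + 2P (555/632 nm).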
Tau fibril ThT: blocks human tau fibril formation measured by thioflavin T | P10636 | Potency, µM (top dose mostly 57.4 µM), usual class: inhibitors | 270,000 compounds, 2.1% hits | recombinant tau K18 P301L (four-repeat tau fragment), heparin-induced fibrillization, ThT fluorescence; note: nearly all actives have a fitted effect of over 55% in size
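Aggregation was driven by heparin (20 uM final) acting on recombinant tau […] bearing P301L in 100 mM sodium acetate pH 7; fibrils were detected with Thioflavin T.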
Large screens that a line does not name were inactive; [ ] = remark or other dose. An excerpt weighted towards active compounds, which were near 3.2% of everything screened. Unless noted, calls come from the whole dose curve; as a rule, active = well fitted curve in the direction sought with a large enough effect; inconclusive = small, poorly fitted or top-dose-only effect, or another doubt; inactive = no such curve, though single readings can be large; an effect the other way counts as inactive or inconclusive.

CCOc1ccc(C2NC(=O)C(C#N)=C(S)N2c2cccc(C)c2)cc1OC (configuration not stated)	Tau fibril FP inconclusive, Tau fibril ThT 31.6µM
CCC(=O)OC1(C)C(=O)C=C2C=C(c3ccc(C#N)cc3)OC=C2C1=O (configuration not stated)	none
C/C(CCN1CCc2nc(-c3ccccc3)c(-c3ccccc3)cc2C1)=N\O[C@@H](C)CN1CCCc2nc(C)c(C)cc21	Tau fibril FP inconclusive (no result: RGS12 GoLoco inh)
CCOc1ccc(CNC(=O)c2cnc3sc(N4CCOCC4)nn3c2=O)cc1OC	TRb-SRC2 inh inconclusive, TR SRC2 fluor cs 1995µM[quencher] (no result: RGS12 GoLoco inh)
COc1ccc(-c2cc(C)no2)cc1S(=O)(=O)NCc1cccs1	none (no result: RGS12 GoLoco inh)
CN[C@@H]1[C@H](O[C@@H]2O[C@H](C)[C@@](O)(CO)[C@H]2O[C@H]2[C@H](O)[C@H](O)[C@H](N=C(N)N)[C@@H](O)[C@@H]2N=C(N)N)O[C@@H](CO)[C@H](O)[C@H]1O	Tau fibril ThT inconclusive
O=C(OCC(F)(F)F)[C@H](O)[C@@H](O)C(=O)OCC(F)(F)F	none
C[n+]1cccc2ccc3c(c21)OC(N)=C(C#N)C3c1ccccc1 (configuration not stated)	none (no result: Tau fibril ThT)
COC(=O)c1sc2nc(-c3ccco3)ccc2c1N	Tau fluor cs inconclusive, TR SRC2 fluor cs inconclusive, Tau fibril ThT 7.08µM
Nc1ccc(S(N)(=O)=O)cc1N	Tau fluor cs inconclusive, Tau fibril ThT 12.6µM
CN1C[C@@H]2C[C@H]1CN2c1cc2c(cc1F)c(=O)c(C(=O)O)cn2C1CC1	none (no result: Tau fluor cs, Tau fibril FP, Tau fibril ThT)
COc1ccc(-c2noc(CSc3nnc(-c4ccncc4)n3-c3ccc(OC)cc3)n2)cc1	TRb-SRC2 inh inconclusive, TR SRC2 fluor cs 0.251µM[quencher], Tau fibril ThT inconclusive (no result: RGS12 GoLoco inh)
O=C(/C=C/c1ccco1)NC(=S)Nc1ccccn1	Tau fibril ThT inconclusive
Cc1cc(C)nc(SCC(=O)NC2=NC(=O)C(C)S2)n1 (configuration not stated)	Tau fibril FP inconclusive, Tau fibril ThT inconclusive
CCCOC(=O)c1ccc(Oc2cn[nH]c2-c2ccc(OCC)cc2O)cc1	Tau fluor cs 8.91µM[quencher], Tau fibril FP inconclusive
CCc1cccc(C)c1Nc1c(-c2cccs2)nc2nc(C)cc(C)n12	none (no result: RGS12 GoLoco inh)
CCOc1ccc(-c2cc(C(=O)NCCc3ccc(C)cc3)c3ccccc3n2)cc1	none (no result: RGS12 GoLoco inh)
CC1=NOC(=O)/C1=C\c1ccc(-c2ccc(Br)cc2C(=O)O)o1	Tau fibril FP inconclusive, Tau fibril ThT inconclusive
CCOc1ccc(NC(=S)NN(C)C(=S)Nc2ccc(OCC)cc2)cc1	Tau fluor cs 18µM[quencher], Tau fibril ThT inconclusive
O=C(/C=C/c1cn(CC(O)CN2CCOCC2)c2ccccc12)c1cccs1 (configuration not stated)	Tau fluor cs inconclusive, Tau fibril ThT 14.1µM
COc1ccc(NC(=S)NNC(=S)Nc2cccc(C(F)(F)F)c2)cc1	Tau fluor cs 14µM[quencher], Tau fibril ThT inconclusive
Nc1n[nH]c(C2CC2)c1N=Nc1ccc(Cl)c(Cl)c1	Tau fluor cs 12.6µM[quencher], Tau fibril FP inconclusive, Tau fibril ThT 12.6µM
Cc1ccc(/C=C2/SC(=O)NC2=S)o1	Tau fluor cs inconclusive, Tau fibril FP 10µM, RGS12 GoLoco inh 5µM, Tau fibril ThT 4.5µM
Nc1ccccc1Nc1cc(-c2ccccc2)nn1-c1cccc(Cl)c1	Tau fluor cs 11.2µM[quencher], Tau fibril FP inconclusive, Tau fibril ThT inconclusive
CCOCCCNC(=O)c1ccc(-n2c(-c3ccccc3)cc3c2CCCC3)cc1	Tau fluor cs inconclusive, Tau fibril ThT inconclusive (no result: RGS12 GoLoco inh)
COc1cc(OC)c(NC(=O)C(C)n2nc(-c3ccc(C)cc3)c3c(c2=O)CCCC3)cc1Cl (configuration not stated)	Tau fluor cs inconclusive, Tau fibril ThT inconclusive (no result: RGS12 GoLoco inh)
O=C1c2ccccc2-c2onc3c(NCCO)cc(NC4CCCCC4)c1c23	Tau fluor cs 11µM[quencher], Tau fibril FP inconclusive, TRb-SRC2 inh inconclusive, TR SRC2 fluor cs 40µM[fluorescent], Tau fibril ThT 7.9µM (no result: RGS12 GoLoco inh)
Fc1ccc(N=C2NN=C(c3cc(F)ccc3F)CS2)cc1	Tau fluor cs inconclusive, Tau fibril FP inconclusive, TR SRC2 fluor cs inconclusive, Tau fibril ThT 12.6µM
CCOCC	none (no result: Tau fluor cs, Tau fibril FP, RGS12 GoLoco inh, Tau fibril ThT)
COc1cccc(-n2c(-c3cccc(F)c3)nc3c(cnn3-c3ccc(C)cc3)c2=O)c1	none (no result: RGS12 GoLoco inh)
Clc1nnc(N/N=C/c2ccccc2)c2ccccc12	Tau fluor cs inconclusive, Tau fibril FP inconclusive, Tau fibril ThT inconclusive
O=c1c2ccccc2nc(N/N=C/c2c(O)ccc3ccccc23)n1O	Tau fluor cs inconclusive, Tau fibril ThT 11µM
CCc1nn(C(C)C(=O)N2CCN(c3cccc(C(F)(F)F)c3)CC2)c(=O)c2cc3occc3n12 (configuration not stated)	Tau fibril ThT inconclusive (no result: RGS12 GoLoco inh)
COc1ccccc1-c1nc(NCc2cnc(C)cn2)c2ccccc2n1	none
CC(C)C(NS(=O)(=O)c1c(Cl)cccc1Cl)C(=O)OCC(=O)c1c[nH]c2ccccc12 (configuration not stated)	Tau fluor cs 8.9µM[quencher], Tau fibril FP inconclusive
COc1ccc2c(c1)C(=O)[C@@H](OC(=O)N[C@H]1CCCc3ccccc31)[C@H](c1ccc(OC)c(Br)c1)O2	none

Bioassay records deposited in PubChem by National Center for Advancing Translational Sciences (NCATS).
